# Results published in PubChem BioAssay (NCI).
# The panel holds about 83,000 compounds, 20% with a hit somewhere; the sample as a whole holds those more often.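 Method: cells in 96-well plates; compound added at one concentration; 48 h incubation; percent growth measured; values under 10 scored active.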 Values without a mark were called inactive. Activity calls are given as the source filed them.
# Tested on: SK-MEL-2 melanoma
# Test: NCI-60 one-dose screen, 48 h (100 = growth as untreated, 0 = no growth, -100 = all killed)
# Details: 10 µM unless noted
# Method: Growth inhibition of the SK-MEL-2 human tumor cell line is measured as a screen for anti-cancer activity. Cells are grown in 96 well plates and exposed to the test compound for 48 hours. Compounds are tested at a single concentration, which is 10^-5 M for most compounds. The reported endpoint is percent growth (GI% or GIPRCNT), where numbers from 0 - 100% represent growth inhibition, and numbers from -100% - 0 represent cell death. For example, a value of 40 represents 60% growth inhibition. A value of 0 means no net growth occurred over the course of the experiment. A value of -40 indicates 40% of cells at the beginning of the experiment died by the end of the experiment. A value of -100 means all cells are dead at the end of the experiment.
# NCI-60 Human Tumor Cell Lines Screen was performed using the standard one-dose NCI protocol, which is described in more detail at https://dtp.cancer.gov/discovery_development/nci-60/default.htm.
# Compounds with GIPRCNT values below 10 were considered active. Activity score was based on GIPRCNT using the following formula: […]
# Score is 0 for GIPRCNT values of 100 or above, 50 for GIPRCNT values of 0, and 100 for GIPRCNT values of -100.
row,SMILES,growth
1,CNC(=O)c1cc(Oc2ccc3nc(NC(=O)c4ccc(CN5CCN(C)CC5)c(C(F)(F)F)c4)sc3c2)ccn1,98.7%
2,O=C1c2c(c3c4cc(Br)ccc4[nH]c3c3ccc4ccccc4c23)C(=O)N1CCN1CCNCC1,113%
3,NC(=O)c1c(NC(=O)c2cccc(OC(F)(F)F)c2)sc2c1CCC(=O)C2,105%
4,COc1ccc(Cn2cc3c(c2-c2cc(OC)c(OC)c(OC)c2)CCCc2cnoc2-3)cc1N,55.4%
5,C[C@H]1[C@H](C)CC[C@]2(COC(=O)c3cccnc3)CC[C@]3(C)C(=CC[C@@H]4[C@@]5(C)CCCNC(C)(C)[C@@H]5CC[C@]43C)[C@H]12,98.6%
6,Cc1ccc(Nc2ncnc3c2c(C)nn3-c2ccc([N+](=O)[O-])cc2)cc1,107%
7,C#CCOc1ccccc1C(Nc1ccccc1)c1nnnn1C1CCCCC1 (stereo not given),110%
8,C/C=C/C=C1\C[C@H]2CO[C@H](O2)C1=O,100%
9,O=C1c2c(c3c4cccnc4[nH]c3c3ccc4ccccc4c23)C(=O)N1CCN1CCCCC1,114%
10,c1ccc(-c2n(Cc3ccc4ccccc4c3)c3c4ccccc4c4ccccc4c3[n+]2Cc2ccc3ccccc3c2)cc1,-68.3% (active)
11,COc1cc(CNC(=O)/C=C/c2ccccc2)ccc1OCC(=O)NO,99.6%
12,O=C(COc1ccc(C2SCC(=O)N2c2ccc(F)cc2)cc1)c1ccccc1 (stereo not given),99.8%
13,COc1ccc(-c2cc(-c3cccc4ccccc34)n3c(n2)nc2ccccc23)cc1,79.1%
14,Cn1cc(-c2nn3cc(-c4ccncc4)nc3s2)c2cc(Cl)ccc21,76%
15,O=C(NNc1nc2cc(F)c(F)cc2n2cccc12)c1ccncn1,29.8%
16,COc1ccc(S(=O)(=O)NCCCNc2nccc(-n3cnc4ccccc43)n2)cc1,103%
17,COc1ccc(-c2nnc(SCc3ccc(O)c4ncccc34)o2)cc1,48.3%
18,O=[N+]([O-])c1ccc(-c2nnc(SCc3ccc(O)c4ncccc34)n2-c2ccccc2)cc1,13.8%
19,CCC(CC)N1C(=O)/C(=c2\sc3n(c2=O)C2C(NN=3)N(CC)C(=O)N2CC)c2ccccc21 (stereo not given),59.4%
20,CN(C)C(=O)C1=NC(CO)C(=O)N(c2ccc(Cl)cc2)N1 (stereo not given),99%

row,SMILES,growth
1,Oc1ccccc1-c1nnc(SCc2ccc(O)c3ncccc23)n1-c1ccccc1,23.1%
2,Oc1ccccc1/C=N/Nc1nc(N/N=C/c2ccccc2O)nc(N2CCOCC2)n1,72%
3,COc1cc([C@H]2OC[C@H]3[C@@H]2CO[C@@H]3c2ccc(O)c(OC)c2)ccc1O,95.3%
4,Oc1ccccc1-c1nnc(SCc2ccc(O)c3ncccc23)o1,34.1%
5,Cn1cc2c(c1)-c1c(sc3nc(-c4ccc(NC(=O)Nc5cc(C(C)(C)C)on5)cc4)cn13)CC2,65.5%
6,COc1ccc(/C=N\NC(=O)c2ccc3nc(-c4ccc(Br)cc4)[nH]c3c2)cc1,96.9%
7,CC(=O)Nc1cccc(-n2cnc3cc(-c4ccc(O)cc4)ccc32)c1,29.2%
8,C#CCOc1ccc(/C=N/Nc2nc(-c3cc4cc(Br)cc(Br)c4oc3=O)cs2)cc1,109%
9,NS(=O)(=O)c1ccc(-n2cc(CC=O)nn2)cc1,109%
10,C/C(=C(/C)C1CC1CCN(C(=O)c1ccc([N+](=O)[O-])cc1)S(=O)(=O)c1ccc(C)cc1)C1CCCCC1 (stereo not given),102%
11,N#C/C(=C\c1ccc(-c2ccc(F)cc2)o1)C(=O)Nc1ncc(Cc2ccc(Cl)cc2Cl)s1,68.9%
12,CC(=O)Nc1ccc(NC(=O)Nc2cccc(-c3nc(-c4ccc(NC(=O)c5cccs5)cc4Cl)no3)c2)cc1C(F)(F)F,-61.4% (active)
13,CCCCCCNC(=O)Oc1ccc(/C(=C(/C)c2ccc(OC)cc2)c2ccc(OCCN3CCCC3)cc2)cc1,93.4%
14,O=C(Nc1cccc(Cl)c1)Nc1nc2ccc([N+](=O)[O-])cc2s1,-24.1% (active)
15,Cc1cc(F)cc(NS(=O)(=O)c2ccc(-c3cnc(C4CC4)o3)cc2)c1,67%
16,COc1ccc(N)cc1C(=O)Nc1cccc(-c2cc(=O)c3c(OC)c(OC)c(OC)cc3o2)c1,89.1%
17,CCOC(=O)C1=C(C)N=C2Sc3ccccc3N2C1c1ccccc1 (stereo not given),89.7%
18,CC(C)C(=O)Nc1ccc(-c2nc(-c3cccc(O)c3)c(-c3ccnc(Br)c3)[nH]2)cc1,44.1%
19,Oc1ccc(CSc2nnc(-c3ccncc3)n2-c2ccccc2)c2cccnc12,29.7%
20,Oc1ccc(-c2nnc(SCc3ccc(O)c4ncccc34)o2)cc1,17%
